The supplement of paper PMC11732987, “Enantioselective OTUD7B fragment discovery through chemoproteomics screening and high-throughput optimisation” (Communications Chemistry, 2025)

How the values were obtained:
Assay in all cases: log2 ratio of Biotin-Ahx-Ub-VS probe labelling (fragment/DMSO); higher = less target engagement (more negative = stronger competition), active = hit call of the paper (q ≤ 0.05, log2 ratio ≤ -1)
Settings in all cases: compound concentration: 200 uM; treatment time: 3 h
USP34 = USP34 (UniProt Q70CQ2)
Summary of the method: (§1)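 Average log2 ratios of fragment over vehicle were obtained by unpaired t-test from global-median-normalised Spectronaut label-free quantities. Proteins with ≥2 unique peptides were included. HEK293T lysate (495 µg per sample) was treated in triplicate with fragment at 200 µM or vehicle for 3 h, then with Biotin-Ahx-Ub-VS at 0.5 µM final for 1 h, and labelled DUBs were NeutrAvidin-enriched and run by diaPASEF LC-MS/MS.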

USP36 = target: T1, USP36 (UniProt Q9P275)
T1 sequence (whole entry): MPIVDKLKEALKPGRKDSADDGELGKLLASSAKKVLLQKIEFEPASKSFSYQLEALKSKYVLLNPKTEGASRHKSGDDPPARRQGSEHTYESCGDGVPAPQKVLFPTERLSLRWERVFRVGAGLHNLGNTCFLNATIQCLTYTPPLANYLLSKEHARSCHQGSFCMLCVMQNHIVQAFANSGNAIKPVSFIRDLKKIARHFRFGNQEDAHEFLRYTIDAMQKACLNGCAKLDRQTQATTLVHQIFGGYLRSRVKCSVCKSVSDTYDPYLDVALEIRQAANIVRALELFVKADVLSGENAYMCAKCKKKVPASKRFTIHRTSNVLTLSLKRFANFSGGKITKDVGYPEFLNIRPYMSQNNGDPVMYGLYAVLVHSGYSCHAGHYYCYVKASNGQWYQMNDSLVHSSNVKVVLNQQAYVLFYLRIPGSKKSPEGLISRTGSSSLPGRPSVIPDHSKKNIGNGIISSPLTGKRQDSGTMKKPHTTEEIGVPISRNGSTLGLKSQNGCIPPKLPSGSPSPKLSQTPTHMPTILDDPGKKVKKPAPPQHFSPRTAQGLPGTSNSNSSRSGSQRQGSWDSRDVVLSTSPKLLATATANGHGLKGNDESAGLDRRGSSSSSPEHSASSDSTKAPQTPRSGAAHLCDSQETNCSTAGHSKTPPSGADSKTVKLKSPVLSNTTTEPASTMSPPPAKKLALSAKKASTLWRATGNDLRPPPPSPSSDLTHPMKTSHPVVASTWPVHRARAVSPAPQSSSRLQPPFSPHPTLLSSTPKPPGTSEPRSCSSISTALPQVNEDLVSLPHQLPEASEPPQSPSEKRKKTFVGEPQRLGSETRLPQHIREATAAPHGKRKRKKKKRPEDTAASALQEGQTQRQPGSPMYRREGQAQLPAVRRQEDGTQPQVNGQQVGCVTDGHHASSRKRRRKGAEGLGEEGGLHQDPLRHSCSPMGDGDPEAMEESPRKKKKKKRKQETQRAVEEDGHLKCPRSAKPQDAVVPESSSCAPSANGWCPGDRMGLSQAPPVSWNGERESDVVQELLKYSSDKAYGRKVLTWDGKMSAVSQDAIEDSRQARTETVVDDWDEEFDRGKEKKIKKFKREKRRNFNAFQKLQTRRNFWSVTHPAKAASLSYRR
Summary of the method: as §1

USP38 = target: T2, USP38 (UniProt Q8NB14)
T2 sequence (whole entry): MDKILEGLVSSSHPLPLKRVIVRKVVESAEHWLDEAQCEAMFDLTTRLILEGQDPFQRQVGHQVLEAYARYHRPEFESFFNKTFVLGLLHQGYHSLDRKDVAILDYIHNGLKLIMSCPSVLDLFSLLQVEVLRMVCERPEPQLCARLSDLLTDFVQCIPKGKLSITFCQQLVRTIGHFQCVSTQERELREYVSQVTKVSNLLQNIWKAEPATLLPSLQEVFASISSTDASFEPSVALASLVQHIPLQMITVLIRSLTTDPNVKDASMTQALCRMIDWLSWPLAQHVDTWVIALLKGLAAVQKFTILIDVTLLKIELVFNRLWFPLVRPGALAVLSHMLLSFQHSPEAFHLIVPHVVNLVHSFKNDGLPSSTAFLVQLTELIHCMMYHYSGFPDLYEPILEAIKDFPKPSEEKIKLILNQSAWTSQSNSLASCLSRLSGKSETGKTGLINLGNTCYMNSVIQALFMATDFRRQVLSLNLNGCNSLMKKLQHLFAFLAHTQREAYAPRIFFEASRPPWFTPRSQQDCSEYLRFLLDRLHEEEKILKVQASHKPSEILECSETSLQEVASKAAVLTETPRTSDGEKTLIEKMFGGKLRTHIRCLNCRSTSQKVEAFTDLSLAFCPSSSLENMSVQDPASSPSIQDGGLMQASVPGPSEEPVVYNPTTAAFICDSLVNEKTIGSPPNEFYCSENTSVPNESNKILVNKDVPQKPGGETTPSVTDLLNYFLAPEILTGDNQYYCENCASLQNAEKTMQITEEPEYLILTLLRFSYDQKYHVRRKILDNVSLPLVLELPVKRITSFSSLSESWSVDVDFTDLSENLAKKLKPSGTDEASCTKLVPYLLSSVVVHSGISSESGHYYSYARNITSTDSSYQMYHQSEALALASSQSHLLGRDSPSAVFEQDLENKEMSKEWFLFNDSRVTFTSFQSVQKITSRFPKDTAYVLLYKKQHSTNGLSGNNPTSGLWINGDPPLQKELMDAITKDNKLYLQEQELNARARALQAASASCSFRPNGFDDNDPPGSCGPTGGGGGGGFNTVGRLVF
Summary of the method: as §1

USP39 = target: T3, USP39 (UniProt Q53GS9)
T3 sequence (whole entry): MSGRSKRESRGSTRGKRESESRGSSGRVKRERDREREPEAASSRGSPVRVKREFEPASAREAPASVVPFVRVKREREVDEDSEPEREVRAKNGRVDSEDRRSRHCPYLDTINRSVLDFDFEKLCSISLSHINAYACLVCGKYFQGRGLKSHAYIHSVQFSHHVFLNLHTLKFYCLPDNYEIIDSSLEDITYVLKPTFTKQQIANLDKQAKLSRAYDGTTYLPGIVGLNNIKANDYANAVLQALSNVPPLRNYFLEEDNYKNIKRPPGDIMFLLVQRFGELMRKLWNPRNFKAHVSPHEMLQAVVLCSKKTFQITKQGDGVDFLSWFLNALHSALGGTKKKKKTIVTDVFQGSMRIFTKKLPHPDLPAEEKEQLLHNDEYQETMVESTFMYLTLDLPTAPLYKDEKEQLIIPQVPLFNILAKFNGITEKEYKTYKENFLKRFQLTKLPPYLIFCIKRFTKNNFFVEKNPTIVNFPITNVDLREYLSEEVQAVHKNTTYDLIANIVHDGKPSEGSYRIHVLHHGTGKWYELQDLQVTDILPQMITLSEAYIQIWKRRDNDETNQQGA
Summary of the method: as §1

USP4 = target: T4, USP4 (UniProt Q13107)
T4 sequence (whole entry): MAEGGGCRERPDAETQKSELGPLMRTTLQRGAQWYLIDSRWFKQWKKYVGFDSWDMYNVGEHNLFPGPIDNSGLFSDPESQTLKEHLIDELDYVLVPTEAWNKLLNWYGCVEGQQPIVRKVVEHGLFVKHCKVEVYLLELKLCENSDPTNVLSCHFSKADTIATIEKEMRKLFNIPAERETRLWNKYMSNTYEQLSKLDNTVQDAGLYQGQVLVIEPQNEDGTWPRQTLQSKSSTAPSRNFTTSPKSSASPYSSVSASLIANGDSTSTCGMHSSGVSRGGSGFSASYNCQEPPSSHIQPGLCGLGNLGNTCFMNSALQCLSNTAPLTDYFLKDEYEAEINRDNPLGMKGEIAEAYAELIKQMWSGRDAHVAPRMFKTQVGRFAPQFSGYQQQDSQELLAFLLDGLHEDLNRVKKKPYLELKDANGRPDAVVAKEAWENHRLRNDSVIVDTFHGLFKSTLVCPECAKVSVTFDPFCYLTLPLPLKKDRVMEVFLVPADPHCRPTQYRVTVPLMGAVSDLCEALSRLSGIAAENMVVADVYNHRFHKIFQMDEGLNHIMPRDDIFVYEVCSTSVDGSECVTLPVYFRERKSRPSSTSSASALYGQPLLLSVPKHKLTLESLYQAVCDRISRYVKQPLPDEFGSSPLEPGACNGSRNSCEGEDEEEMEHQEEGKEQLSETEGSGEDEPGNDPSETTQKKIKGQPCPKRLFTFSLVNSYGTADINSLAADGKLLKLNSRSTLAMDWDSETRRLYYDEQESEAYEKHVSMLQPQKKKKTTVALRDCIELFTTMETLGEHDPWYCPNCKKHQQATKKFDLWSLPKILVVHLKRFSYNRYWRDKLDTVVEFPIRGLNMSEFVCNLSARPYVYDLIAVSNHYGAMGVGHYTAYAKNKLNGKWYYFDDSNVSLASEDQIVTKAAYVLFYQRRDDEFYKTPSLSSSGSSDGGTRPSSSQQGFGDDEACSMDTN
Summary of the method: as §1

Measured: log2 ratio of Biotin-Ahx-Ub-VS probe labelling

USP34, sequence (Q70CQ2 whole entry, the tested form may be a part): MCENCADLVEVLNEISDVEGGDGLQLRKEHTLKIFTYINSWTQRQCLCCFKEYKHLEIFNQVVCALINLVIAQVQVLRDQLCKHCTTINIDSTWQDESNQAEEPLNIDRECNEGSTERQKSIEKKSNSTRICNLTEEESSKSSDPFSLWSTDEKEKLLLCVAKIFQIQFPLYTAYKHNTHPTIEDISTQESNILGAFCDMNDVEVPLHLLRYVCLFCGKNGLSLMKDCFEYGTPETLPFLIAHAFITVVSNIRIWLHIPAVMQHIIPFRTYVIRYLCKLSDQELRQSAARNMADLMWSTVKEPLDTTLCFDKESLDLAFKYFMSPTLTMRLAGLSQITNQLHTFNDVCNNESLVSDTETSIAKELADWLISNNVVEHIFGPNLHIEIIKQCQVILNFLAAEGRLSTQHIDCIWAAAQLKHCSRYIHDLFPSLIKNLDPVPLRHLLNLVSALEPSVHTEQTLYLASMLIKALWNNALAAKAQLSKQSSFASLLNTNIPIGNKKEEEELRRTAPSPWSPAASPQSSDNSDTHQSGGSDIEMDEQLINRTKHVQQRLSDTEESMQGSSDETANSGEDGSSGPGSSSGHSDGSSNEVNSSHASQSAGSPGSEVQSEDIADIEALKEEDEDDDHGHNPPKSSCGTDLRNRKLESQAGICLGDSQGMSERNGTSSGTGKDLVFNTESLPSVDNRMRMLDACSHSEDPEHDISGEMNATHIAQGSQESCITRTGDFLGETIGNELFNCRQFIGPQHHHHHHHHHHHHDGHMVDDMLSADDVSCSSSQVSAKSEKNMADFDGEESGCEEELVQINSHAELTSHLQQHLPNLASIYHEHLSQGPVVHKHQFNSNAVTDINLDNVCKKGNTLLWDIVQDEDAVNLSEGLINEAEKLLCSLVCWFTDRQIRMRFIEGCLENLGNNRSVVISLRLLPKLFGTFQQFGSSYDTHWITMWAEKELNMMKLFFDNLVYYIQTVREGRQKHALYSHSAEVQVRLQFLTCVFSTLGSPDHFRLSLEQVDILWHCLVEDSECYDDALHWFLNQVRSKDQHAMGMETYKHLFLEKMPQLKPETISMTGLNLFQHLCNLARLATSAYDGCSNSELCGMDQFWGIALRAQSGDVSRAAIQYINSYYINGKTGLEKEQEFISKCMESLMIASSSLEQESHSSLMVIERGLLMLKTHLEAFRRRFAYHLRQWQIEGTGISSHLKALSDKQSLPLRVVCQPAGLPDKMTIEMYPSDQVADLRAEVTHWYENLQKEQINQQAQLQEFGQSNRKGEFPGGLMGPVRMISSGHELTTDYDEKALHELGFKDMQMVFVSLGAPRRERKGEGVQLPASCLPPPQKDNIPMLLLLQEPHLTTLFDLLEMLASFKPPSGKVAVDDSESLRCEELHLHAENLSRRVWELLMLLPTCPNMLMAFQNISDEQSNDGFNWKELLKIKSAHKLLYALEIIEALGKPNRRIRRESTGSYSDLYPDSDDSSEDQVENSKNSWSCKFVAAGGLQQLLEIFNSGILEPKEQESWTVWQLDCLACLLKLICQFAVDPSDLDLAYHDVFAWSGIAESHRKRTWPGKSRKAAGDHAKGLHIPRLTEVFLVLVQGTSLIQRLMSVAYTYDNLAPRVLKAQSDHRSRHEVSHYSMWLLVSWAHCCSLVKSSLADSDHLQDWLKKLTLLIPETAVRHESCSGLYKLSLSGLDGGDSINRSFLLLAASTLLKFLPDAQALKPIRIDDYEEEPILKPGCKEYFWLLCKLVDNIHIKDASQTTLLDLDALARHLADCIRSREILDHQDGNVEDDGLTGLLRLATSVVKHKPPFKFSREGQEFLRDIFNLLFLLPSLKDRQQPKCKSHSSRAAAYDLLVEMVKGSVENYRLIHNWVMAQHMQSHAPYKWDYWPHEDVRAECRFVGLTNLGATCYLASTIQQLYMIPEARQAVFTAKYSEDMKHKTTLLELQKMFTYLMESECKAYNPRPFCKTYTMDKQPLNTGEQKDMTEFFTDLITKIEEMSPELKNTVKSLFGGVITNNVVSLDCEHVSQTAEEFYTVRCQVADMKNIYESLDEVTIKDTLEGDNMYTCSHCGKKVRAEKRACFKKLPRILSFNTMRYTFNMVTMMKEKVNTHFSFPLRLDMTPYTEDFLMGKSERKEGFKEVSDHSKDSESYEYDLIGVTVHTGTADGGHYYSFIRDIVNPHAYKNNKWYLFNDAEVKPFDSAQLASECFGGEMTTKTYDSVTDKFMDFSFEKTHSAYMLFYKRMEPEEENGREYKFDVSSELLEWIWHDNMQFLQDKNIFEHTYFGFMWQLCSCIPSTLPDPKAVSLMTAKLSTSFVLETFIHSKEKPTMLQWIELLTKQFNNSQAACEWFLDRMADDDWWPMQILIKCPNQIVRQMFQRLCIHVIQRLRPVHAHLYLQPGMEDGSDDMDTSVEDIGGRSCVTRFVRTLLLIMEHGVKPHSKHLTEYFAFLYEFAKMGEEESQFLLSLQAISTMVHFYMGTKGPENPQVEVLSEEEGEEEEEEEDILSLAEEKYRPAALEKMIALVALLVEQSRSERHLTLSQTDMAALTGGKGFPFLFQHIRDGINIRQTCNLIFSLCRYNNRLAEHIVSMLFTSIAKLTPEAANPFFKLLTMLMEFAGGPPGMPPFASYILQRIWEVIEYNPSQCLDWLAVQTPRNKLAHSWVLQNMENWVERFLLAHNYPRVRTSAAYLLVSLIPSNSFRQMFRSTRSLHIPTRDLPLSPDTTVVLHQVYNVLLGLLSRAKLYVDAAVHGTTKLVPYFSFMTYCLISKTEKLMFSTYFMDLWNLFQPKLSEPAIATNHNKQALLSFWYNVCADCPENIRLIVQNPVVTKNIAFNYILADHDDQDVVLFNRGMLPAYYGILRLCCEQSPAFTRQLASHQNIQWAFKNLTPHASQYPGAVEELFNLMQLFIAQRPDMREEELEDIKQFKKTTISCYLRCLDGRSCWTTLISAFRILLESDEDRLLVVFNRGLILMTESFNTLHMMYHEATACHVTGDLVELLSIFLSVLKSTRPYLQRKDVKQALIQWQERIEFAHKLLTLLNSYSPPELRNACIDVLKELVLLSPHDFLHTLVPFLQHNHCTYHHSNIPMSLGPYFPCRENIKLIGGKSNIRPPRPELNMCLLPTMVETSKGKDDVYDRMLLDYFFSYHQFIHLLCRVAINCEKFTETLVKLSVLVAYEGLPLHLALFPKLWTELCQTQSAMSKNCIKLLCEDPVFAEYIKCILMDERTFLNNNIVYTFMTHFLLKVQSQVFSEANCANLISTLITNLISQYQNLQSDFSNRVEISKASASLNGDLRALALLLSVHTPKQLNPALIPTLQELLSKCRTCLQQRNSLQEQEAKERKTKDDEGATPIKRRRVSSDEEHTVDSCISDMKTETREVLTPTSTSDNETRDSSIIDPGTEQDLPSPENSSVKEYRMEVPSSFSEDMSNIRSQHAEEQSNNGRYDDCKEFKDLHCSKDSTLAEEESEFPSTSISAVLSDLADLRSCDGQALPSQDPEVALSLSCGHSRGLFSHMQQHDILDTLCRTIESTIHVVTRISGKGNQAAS

O=C(CCl)N1CCC2(CCC(O)CC2)CC1
inactive: USP34 -0.363 | USP36 -0.0873 | USP38 0.139 | USP39 0.333 | USP4 0.123
